# Laboratory results reported in PubChem BioAssay (NCI).
# This is part of a sample that, as a whole, favours compounds with a hit. Of some 83,000 tested, about 20% had one in any assay.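 Activity criterion: percent growth below 10, measured after cells in 96-well plates were exposed to a single compound concentration for 48 hours.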 A number with no mark means an inactive call. Activity calls are given as the source filed them.
# Legend:
# Experiment in all cases: NCI-60 one-dose screen, 48 h (100 = growth as untreated, 0 = no growth, -100 = all killed)
# Conditions in all cases: 10 µM unless noted
# T-47D breast = test system: T-47D breast
# BT-549 breast = test system: BT-549 breast
# MDA-MB-435 melanoma = test system: MDA-MB-435 melanoma
# SW-620 colon = test system: SW-620 colon
# MCF7 breast = test system: MCF7 breast
# HCT-116 colon = test system: HCT-116 colon
# HCC-2998 colon = test system: HCC-2998 colon
# KM12 colon = test system: KM12 colon
Compound,growth (T-47D breast),growth (BT-549 breast),growth (MDA-MB-435 melanoma),growth (SW-620 colon),growth (MCF7 breast),growth (HCT-116 colon),growth (HCC-2998 colon),growth (KM12 colon)
Cc1c(C(=O)NO)sc2ncnc(Nc3ccc(NC(=S)Nc4ccccc4)cc3)c12,113%,106%,101%,105%,95.3%,105%,99.9%,102%
NC(=O)C1(N2CCCCC2)CCN(CCCC(=O)c2ccc(F)cc2)CC1,44%,56.3%,-48.3% (active),19.6%,20%,19.3%,11%,15.8%
[2H]C1([2H])NC([2H])([2H])C([2H])([2H])N(c2ccc(Nc3ncc4cc(C(=O)N(C)C)n(C5CCCC5)c4n3)nc2)C1([2H])[2H],68%,92.9%,68.7%,42.2%,45%,55.3%,89.9%,54.5%
COc1ccccc1C(C[N+](=O)[O-])c1c(-c2ccccc2)[nH]c2cc(C)ccc12 (configuration not stated),32.2%,80.1%,13.8%,54.6%,55.6%,53.8%,93.6%,63.1%
CC(=O)c1cccc(NS(=O)(=O)c2cccc(C(=O)Nc3ccc(Br)cc3)c2)c1,26.7% [25 µM],46.9% [25 µM],37.6% [25 µM],67.4% [25 µM],49% [25 µM],39.9% [25 µM],79.7% [25 µM],56% [25 µM]
O=C1c2ccccc2C(=O)c2c(NCCN=Cc3ccccc3O)cccc21,63.6%,73.4%,71.5%,35.4%,32.4%,15.4%,30.9%,48.7%
COc1ccc(C2CC(c3cccc(Nc4ccncc4)c3)=NN2c2ccc(Cl)cc2)cc1 (configuration not stated),65.7%,105%,-85.4% (active),-89.4% (active),-16.8% (active),108%,-13.5% (active),-72.1% (active)
COc1ccc(Nc2nc(N)nc3c2CCc2occc2-3)cc1,83.4%,78.3%,105%,106%,78.7%,90%,108%,95.9%
O=C(CCN1CCCC1)Nc1ccc2c(NCc3ccc(F)cc3)c3ccccc3nc2c1,-5.76% (active),18.5%,-53.4% (active),-31.3% (active),-12.2% (active),-29.9% (active),-32.5% (active),-6.48% (active)
CC(=O)c1c(C)[nH]c(-c2nc3ccc(N4CCN(C)CC4)cc3[nH]2)c1-c1ccccc1,20.3%,81.9%,19.8%,54.8%,7.32% (active),59.6%,27.8%,39.7%
c1ccc2c(-c3c4ccsc4cc4[nH]c5ccccc5c34)c[nH]c2c1,26.3%,33.9%,1.93% (active),25.4%,15%,17.5%,65.6%,14.9%
COc1cc(/C=C2\C(=O)N(Cc3ccc(Cl)cc3)c3ccccc32)cc(OC)c1OC,32.1%,9.56% (active),28.2%,-29.7% (active),8.81% (active),-23.4% (active),-28.5% (active),15.5%
COc1ccc(-c2nc(N/N=C/c3c[nH]c4ccccc34)nc(N3CCOCC3)c2C#N)cc1,94.9%,97%,108%,72.6%,80.2%,59.8%,100%,83.9%
COc1ccc(CC(C)=C(c2ccc(OCCN(C)C)cc2)c2ccc(OCCN(C)C)cc2)cc1,84.5%,78.3%,61.9%,48.1%,69.7%,22%,89%,75.5%
O=C(Nc1ccc2cc3ccc(NC(=O)NC4CCCCC4)cc3nc2c1)NC1CCCCC1,81.9%,75%,95.3%,84.3%,47.3%,65.1%,101%,97%
O=S(=O)(c1cccc(NC2=Nc3cccc4cccc2c34)c1)N1CCCC1,44.5%,48%,29.3%,64.4%,51.4%,62.8%,79.5%,71.7%
Cn1c(COC(=O)NCCn2ccnc2)nc2c(N3CCOCC3)nc(-c3ccccc3)nc21,-36.1% (active),-78.2% (active),-91.2% (active),-68.8% (active),-67% (active),-74.6% (active),-82.1% (active),-69.3% (active)
COc1ccccc1/C=C1\COc2ccc(-c3ccccc3)cc2C1=O,14%,12%,-45% (active),16.8%,-9.07% (active),5.64% (active),51.6%,-32% (active)
COc1ccc(C(=O)/C=C/c2cn(Cc3ccc(Cl)cc3)c3ccccc23)cc1,48.2%,86.9%,-20.5% (active),28%,52.6%,-77.5% (active),59.7%,32.2%
O=C(N/N=C/c1cccc(O)c1)c1ccccc1Nc1cccc(C(F)(F)F)c1,52%,67.3%,88.8%,95.1%,73.4%,83.4%,82.7%,81.5%
COc1cc(/C=N/NC(=O)c2ccccc2Nc2cccc(C(F)(F)F)c2)ccc1O,55.6%,102%,81.4%,101%,83.9%,67.2%,91.4%,79.5%
COc1ccc(NC(=O)c2sc3nc(C)c(C(=O)CCc4cccc(OC)c4)cc3c2N)cc1,67.6%,79.6%,-10.4% (active),64.7%,16.5%,45.6%,56%,56.1%
O=C(NCCN1CCOCC1)OCc1nc2nc(Cl)nc(N3CCOCC3)c2[nH]1,63.2%,13.1%,-28.9% (active),23.9%,20.2%,8.45% (active),77.8%,3.29% (active)
BrC(Br)(Br)c1cnc2ccccc2n1,-49.3% (active),74.4%,36.5%,-65% (active),25.8%,-40.3% (active),43.8%,42.7%
COc1ccc(C2CC(c3cccc(Nc4ccncc4)c3)=NN2c2ccccc2)cc1 (configuration not stated),68.9%,-16.1% (active),-57% (active),-72.2% (active),8.74% (active),1.38% (active),-52.5% (active),-18.1% (active)
COc1ccncc1C#Cc1cncc(C(=O)Nc2ccc(CN3CCN(C)CC3)c(C(F)(F)F)c2)c1,55.9%,50.9%,15.4%,4.42% (active),6.1% (active),8.44% (active),40.9%,6.75% (active)
CC(C)(C)CC(C)(C)Nc1c(-c2ccc3c(c2)OCO3)nc2cnccn12,84.2%,82.2%,99.1%,109%,74.1%,5.36% (active),93.7%,96.2%
C[C@@H]1CN(Cc2ccc(/C=C/c3n[nH]c4ccc5nc(-c6cn[nH]c6C(F)(F)F)c6c(c5c34)CCCC6)cc2)C[C@H](C)O1,49.8%,39.6%,46.7%,-16.6% (active),12.4%,4.51% (active),27.6%,19.8%
c1ccc(-c2nnc(Nc3ccc4c(c3)OCCO4)o2)c(NCc2ccncc2)c1,52.7%,-15.1% (active),-34.6% (active),27.9%,20%,4.92% (active),-22.3% (active),-38.3% (active)
